Test results from PubChem BioAssay AID2283162 (EPA ToxCast).
Results filed as inconclusive are left out. Activity calls are given as the source filed them. Rule for the calls: active = hit-call score of the fitted dose curve at least 0.9, where 1 is the maximum; inconclusive = response in the unintended direction; inactive = score below 0.9.

The compounds below were run against human Insulin-like Growth Factor 1 Receptor (IGF1R), IGF1R (gene 3480) (UniProt P08069) (assay: NVS_ENZ_hIGF1R: NovaScreen (NVS) Enzymatic Assay for human Insulin-like Growth Factor 1 Receptor (IGF1R)).
Experimental: NVS_ENZ_hIGF1R is a biochemical, single-readout assay that uses extracted gene-proteins in a cell-free assay. Measurements were taken 1 hour after chemical dosing in a 384-well plate.NVS_ENZ_hIGF1R is one of one assay component(s) measured or calculated from the NVS_ENZ_hIGF1R assay. It is designed to make measurements of enzyme activity, a form of enzyme reporter, as detected with fluorescence intensity signals by Fluorescence and electrophoretic mobility shift technology.Data from the assay component NVS_ENZ_hIGF1R was analyzed into 1 assay endpoint. This assay endpoint, NVS_ENZ_hIGF1R, was analyzed in the positive analysis fitting direction relative to DMSO as the negative control and baseline of activity. Using a type of enzyme reporter, loss-of-signal activity can be used to understand changes in the enzymatic activity as they relate to the gene IGF1R. Furthermore, this assay endpoint can be referred to as a primary readout, because this assay has produced multiple assay endpoints where this one serves a enzymatic activity function. To generalize the intended target to other relatable targets, this assay endpoint is annotated to the kinase intended target family, where the subfamily is receptor tyrosine kinase.
Binding assays used specific radioligands (tritiated, iodinated) with non-radioactive competitive displacement ligands in agonist or antagonist protocols (as indicated) and various reference compounds and inhibitors to titrate specific binding to receptors and transporters. Most enzyme assays (CYPs, kinases, phosphatases, proteases, HDACs) used recombinant protein and specific substrates (fluorescence mostly, some colorimetric and radioactive) and inhibitors, followed by a biochemical separation of substrate and product. All assays for the biochemical HTS were initially run in duplicate at a single concentration (10 uM for CYP450 assays and 25 uM for all others). Assay-chemical combinations meeting a pre-defined threshold (e.g., 30% inhibition and other criteria defined below) were then run in singleton concentration-response format with maximum concentration of 20 uM for CYPs and 50 uM for all others. Each assay was run with positive and negative controls, and concurrent controls on every plate. The follow-up (secondary) screen tested active chemical-pairs in concentration series, as well as a few additional assays not tested in the primary screen, some selected negative inactives, and several cases re-run in the concentration series for confirmatory purposes.

Sequence of human Insulin-like Growth Factor 1 Receptor (IGF1R), IGF1R (gene 3480) (P08069 whole entry, looked up): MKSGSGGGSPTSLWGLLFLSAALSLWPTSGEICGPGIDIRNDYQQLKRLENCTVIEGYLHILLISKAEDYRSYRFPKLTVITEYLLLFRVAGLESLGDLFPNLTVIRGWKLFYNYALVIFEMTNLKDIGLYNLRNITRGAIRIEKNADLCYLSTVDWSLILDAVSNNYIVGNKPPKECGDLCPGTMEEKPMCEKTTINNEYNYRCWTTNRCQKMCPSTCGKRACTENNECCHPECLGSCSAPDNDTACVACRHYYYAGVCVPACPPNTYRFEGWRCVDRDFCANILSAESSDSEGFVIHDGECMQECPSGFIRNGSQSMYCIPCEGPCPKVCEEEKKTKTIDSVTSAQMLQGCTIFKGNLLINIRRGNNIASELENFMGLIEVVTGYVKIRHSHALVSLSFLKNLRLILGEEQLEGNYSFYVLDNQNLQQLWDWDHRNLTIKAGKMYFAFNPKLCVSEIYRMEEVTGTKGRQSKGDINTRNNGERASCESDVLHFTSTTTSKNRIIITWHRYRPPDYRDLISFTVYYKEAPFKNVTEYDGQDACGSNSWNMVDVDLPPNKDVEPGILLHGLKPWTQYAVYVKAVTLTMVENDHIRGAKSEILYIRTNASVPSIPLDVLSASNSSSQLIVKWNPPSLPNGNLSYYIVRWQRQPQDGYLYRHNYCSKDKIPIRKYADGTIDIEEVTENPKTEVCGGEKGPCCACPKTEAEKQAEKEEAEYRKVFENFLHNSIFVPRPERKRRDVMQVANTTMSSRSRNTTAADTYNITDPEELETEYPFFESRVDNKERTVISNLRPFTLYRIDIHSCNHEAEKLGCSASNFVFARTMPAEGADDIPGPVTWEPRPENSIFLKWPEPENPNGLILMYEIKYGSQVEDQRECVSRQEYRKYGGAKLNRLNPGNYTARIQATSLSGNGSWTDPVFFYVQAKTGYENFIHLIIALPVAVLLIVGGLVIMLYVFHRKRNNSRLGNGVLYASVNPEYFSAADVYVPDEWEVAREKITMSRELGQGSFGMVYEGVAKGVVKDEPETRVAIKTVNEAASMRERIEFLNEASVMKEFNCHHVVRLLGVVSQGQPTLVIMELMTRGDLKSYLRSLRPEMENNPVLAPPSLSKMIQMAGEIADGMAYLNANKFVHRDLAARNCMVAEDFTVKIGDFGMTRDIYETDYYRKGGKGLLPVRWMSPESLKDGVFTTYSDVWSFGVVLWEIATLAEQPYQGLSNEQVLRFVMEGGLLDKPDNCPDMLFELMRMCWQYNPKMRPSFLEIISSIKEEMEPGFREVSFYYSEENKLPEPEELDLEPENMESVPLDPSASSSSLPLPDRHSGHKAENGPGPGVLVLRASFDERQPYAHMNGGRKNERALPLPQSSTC

SMILES	AC50	outcome
O=C(O)CC(O)(CC(=O)O)C(=O)O	5.18 µM (active)	–
COc1cc(C(=O)NC2CCN(C)CC2)ccc1Nc1ncc2c(n1)N(C1CCCC1)CC(F)(F)C(=O)N2C	23.2 µM (active)	–
CCCCCCCC/C=C\CCCCCCCC(=O)OC[C@@H](O)[C@H]1OC[C@H](O)[C@H]1O	–	inactive
c1ccc(C(O[C@@H]2CCCN(CCc3ccc4c(c3)OCO4)C2)c2ccccc2)cc1	–	inactive
CC(C)c1cccc(C(C)C)c1NC(=O)NS(=O)(=O)c1cc(C(C)(C)O)co1	–	inactive
CCCCc1ccc2c(n1)[C@@H](c1ccc(OC)cc1C[C@H](C)C(=O)O)[C@H](C(=O)O)[C@H]2c1ccc2c(c1)OCO2	–	inactive
CN(C)C(=O)NC1(c2ccccc2)CCN(CCC[C@]2(c3ccc(Cl)c(Cl)c3)CCCN(C(=O)c3ccccc3)C2)CC1	–	inactive
